Assay outcomes from PubChem.
A selection: hits, their analogues and other compounds. The true share with any hit is near 4.6%.
PfHsp90 set2: reduces growth (ATP signal) of yeast expressing P. falciparum Hsp90. 310,000 compounds, 0.32% hits. inhibition, % at 9.4 µM. S. cerevisiae expressing PfHsp90, BacTiter-Glo ATP, 48 h; yeast lacking PDR1 and PDR3 efflux regulators. AID 504621;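 active = every replicate shows inhibition above about 80%, whatever the replicate mean, limit read from the data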
tim23-1 inh: inhibits growth of tim23-1 mutant yeast; inhibition, % at 20 µM; 330,000 compounds, 1.3% hits; S. cerevisiae tim23-1 growth, BacTiter-Glo luminescence, 24 h;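 active = growth inhibition of the mutant yeast at or above 50%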;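 also: temperature-sensitive mutant grown at 25 °C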
SKKanGAS inh: inhibitors of SKKanGAS S. pyogenes growth in kanamycin (SK-promoter or general growth effect); BacTiter-Glo, 6 h; inhibition, % at 7.5 µM; 300,000 compounds, 1.3% hits; AID 1662;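 active = mean replicate score, as percent of positive control median, at least 50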;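 also: strain carries kanamycin resistance gene driven by streptokinase promoter and grows in 40 µg/ml kanamycin; loss of luminescence reflects streptokinase promoter inhibition or plain growth inhibition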
tim10-1 inh: growth inhibitors of tim10-1 mutant yeast | S. cerevisiae tim10-1 ts strain growth, BacTiter-Glo, 24 h | inhibition, % at 20 µM | 330,000 compounds, 2.2% hits | AID 463190;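 active = inhibition of at least 40%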;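 also: mutant grown at 25 °C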
TIM10 inh: inhibits growth of TIM10 yeast strain. S. cerevisiae TIM10 strain growth, BacTiter-Glo luminescence, 24 h. 330,000 compounds, 1.4% hits. inhibition, % at 10 µM;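 active = inhibition of 40% or more at the single tested concentration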;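 also: wild-type TIM10 isogenic control strain grown at permissive 25 °C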
NALP3 yeast inh: inhibitors of NALP3 inflammasome in yeast; Yeast reconstituted NLRP3/ASC/caspase-1, beta-gal luminescence, 24 h; inhibition, % at 10 µM; 330,000 compounds, 0.39% hits; AID 2825;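 active = inhibition of 50% or more; inactive = inhibition below 50%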
tim23-1 conf: confirmation of tim23-1 mutant yeast growth inhibitors; S. cerevisiae tim23-1 growth, BacTiter-Glo luminescence, 24 h; 4,400 compounds, 83% hits; shares compounds with tim23-1 inh; inhibition, % at 20 µM;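 active = inhibition above about 39% in either of two replicate wells at 20 µM, limit read from the data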;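 also: temperature-sensitive tim23-1 mutant grown at 25 °C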
A number is an active result; . = inactive; ? = inconclusive; / = no result given.

SMILES	PfHsp90 set2	tim23-1 inh	SKKanGAS inh	tim10-1 inh	TIM10 inh	NALP3 yeast inh	tim23-1 conf
Cn1c(=NC(=O)CS(=O)(=O)c2ccccc2)sc2ccccc21	.	.	.	.	.	.	/
Oc1ccc(Br)cc1CNc1cnc2ccccc2c1	.	76	.	.	.	.	68
Cn1c(=O)cc(Nc2ccccc2)c2c(=O)n(-c3ccccc3)c(=O)n(-c3ccccc3)c21	.	.	.	.	.	.	/
COC(=O)Nc1ccc2c(c1)Nc1ccccc1CC2	.	66	.	.	.	.	42
O=C(Nc1cccnc1Cl)c1cc(-c2ccc(Br)cc2)on1	.	.	.	.	.	.	/
COc1cc(/C=N/NC(=O)Cc2ccc(Br)cc2)cc(OC)c1O	/	.	.	.	.	.	/
O=C(CCSc1ccccc1)N1CCCC1	.	.	.	.	.	.	/
Cc1ccc(C(=O)OCC(=O)NC2CCCCC2)s1	.	.	.	.	.	.	/
CN(C)c1ccc(/C=N/NC(=O)c2ccc3c(c2)OCCO3)cc1	.	58	?	.	.	.	.
FC(F)(F)c1cccc(Sc2cc(C(F)(F)F)nc(-c3ccccn3)n2)c1	.	51.1	.	.	.	.	42.7
COc1ccc(C2CC(O)(c3ccccc3)Oc3c(C)ccc(C)c32)cc1 (stereo not given)	?	53	89	.	.	.	55
Clc1cccc(-c2ccc3ncnc(NCc4cccs4)c3c2)c1	.	50.8	/	.	.	.	40.2
Cc1ccccc1/C=N/n1c(-c2cc(-c3ccccc3)n[nH]2)n[nH]c1=S	.	.	.	.	.	.	/
Cc1ccc(-n2nc(C)c(NS(=O)(=O)c3ccccc3)c2C)cc1C	.	.	.	.	.	.	/
COc1ccc(-c2c(-c3cc(OC)cc(OC)c3)n(C)c3ccc(-c4ccc(S(N)(=O)=O)cc4)cc23)cc1	.	.	/	.	.	.	/
COc1ccc(NC(=O)CSc2nncc3ccccc23)cc1	.	.	.	.	.	.	/
COc1ccccc1NS(=O)(=O)c1ccc(C)c(NS(=O)(=O)c2cc(NC(C)=O)ccc2OC)c1	.	/	/	/	/	/	/
O=C(Nc1cccc(C(F)(F)F)c1)C(SCCO)c1ccccc1 (stereo not given)	.	.	.	.	.	.	/
CCOC(=O)c1cc[nH]c1CC(=O)NC	.	.	.	.	.	.	/
Cn1nnnc1Sc1ncnc2scc(-c3cc4ccccc4o3)c12	.	71	/	.	.	.	39
Cc1ccnc(Nc2nc(-c3ccc(O)cc3O)cs2)c1	.	86	.	.	.	.	77
CC1CCCCN1C(=O)Nc1cccc(Cl)c1 (stereo not given)	/	51.4	.	.	.	.	48.0
Cc1[nH]c(-c2ccc(F)cc2)cc1C(=O)N1CCN(c2cccc(Cl)c2)CC1	.	54	67	.	.	.	.
CCOC(=O)c1c(CN(C)C)n(C)c2c(O)c(N=NC(N)=O)c3ccc(Br)cc3c12	.	54	.	.	.	.	.
O=c1[nH]c(S)nc2sc3c(c12)CCCC3	.	.	.	.	.	.	/
SMILES	PfHsp90 set2	tim23-1 inh	SKKanGAS inh	tim10-1 inh	TIM10 inh	NALP3 yeast inh	tim23-1 conf
COC(=O)C1=C(C(=O)OC)C(c2cc(Cl)ccc2O)c2sc(=O)[nH]c2S1 (stereo not given)	.	62.1	.	.	.	.	57.7
Oc1ccc(Cl)cc1C1=NNC(c2cc(Br)cc3c2OCOC3)C1 (stereo not given)	.	56	.	.	.	.	56
CC1CCN(Cc2nnnn2-c2cccc([N+](=O)[O-])c2)CC1	.	.	.	.	.	.	/
CCc1ccc(/C(C)=N/NS(=O)(=O)c2ccc(OC)cc2)s1	.	.	.	.	.	.	/
Cc1ccc(NC(=O)c2noc(C(C)C)c2[N+](=O)[O-])cc1	.	.	.	.	.	.	/
CCCN(C(=O)c1ccc([N+](=O)[O-])c(C)c1)c1c(N)n(Cc2ccccc2)c(=O)[nH]c1=O	.	52.7	/	.	.	.	59.6
COc1ccc(NC(=O)CN2CCC(NC(=O)c3ccco3)CC2)c([N+](=O)[O-])c1	.	.	.	.	.	.	/
Cc1ccc(Nc2nc(-c3cccnc3)nc3ccccc23)cc1	.	55.7	.	.	.	.	55.8
CCN(CC)c1ccc(/C=N/NC(=O)c2ccc3c(c2)OCCO3)cc1	.	59	.	.	.	.	57
O=C(Oc1ccc2ccc(O)cc2c1)c1ccccc1Cl	.	63	.	.	.	.	52
OC[C@@H]1[C@@H](c2ccc(Cl)cc2)C(c2ccc(F)cc2)=NN1c1ccccc1	.	56	/	.	.	/	.
CC(Nc1nc(-c2cccnc2)nc2ccccc12)c1ccc(F)cc1 (stereo not given)	.	58.9	.	.	.	.	60.0
C=CCNC(=O)c1ccc2c3n(nc2c1)-c1ccc(Cl)cc1CO3	.	59	.	.	.	.	50
Cc1ccc(NS(=O)(=O)c2ccc(OCC(=O)NCc3ccccn3)cc2)cc1	.	.	.	.	.	.	/
Oc1c(Br)cc(Br)cc1CNc1cccc2cccnc12	.	57.0	88.5	.	.	.	62.2
CCOC(=O)c1sc(NC(=O)c2ccc(Br)o2)cc1C	.	.	.	.	.	.	/
N#Cc1ccccc1OCC(=O)OCC(=O)NC1CCCC1	.	.	/	.	.	.	/
COc1ccc(-n2c(SCC(=O)Nc3cccc4ccccc34)nc(O)cc2=O)cc1	.	.	.	.	.	.	/
O=c1oc(-c2ccc([N+](=O)[O-])cc2)nc2ccc(O)cc12	.	51.6	.	.	.	.	64.8
O=C(Nc1cccc2c1CCCC2)c1ccccc1Cl	.	.	.	.	.	.	/
COc1ccc(OS(=O)(=O)c2c(C)noc2C)cc1	.	.	.	.	.	.	/
CCOc1ccc(C(=O)NNC(=O)C2CC(=O)N(c3ccc(C)cc3)C2)cc1 (stereo not given)	.	.	.	.	.	.	/
CCOc1cc2c3c(c1)C(C)CC(C)(C)N3C(=O)C2=O (stereo not given)	.	50	.	.	.	.	55
COc1ccc(CNC(=S)N/N=C/c2ccc(O)c(OC)c2)cc1	.	.	.	.	.	.	/
COc1ccc(C(=O)NC(=S)N2CCC(C)CC2)cc1Br	.	57	.	.	.	.	.
COC(=O)c1ccccc1NC(=O)c1ccccc1OC	.	51.2	.	.	.	.	.
COc1cccc(C(=O)C(C#N)=C(SC)SC)c1	.	60.0	.	.	.	.	76.8
COc1ccc(-c2c(C#N)c(N)nc3c2CCc2ccccc2-3)cc1OC	/	51	.	.	.	.	.
O=C(Nc1nc2c(F)cccc2s1)c1ccco1	.	55.1	.	.	.	.	54.1
